Screening results from PubChem BioAssay.
The list is not random: actives were taken first. Their share in the collection is about 1.3%.
NCOA3 inh – human NCOA3 inhibition; inhibition, % at 3.6 µM; AID 588352; HEK293 GAL4-SRC3 luciferase reporter, luminescence; 0.17% of 360,000 active; Q9Y6Q9;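 active means inhibition above a per-campaign cutoff, the mean of all compounds plus 3 SD, cut at about 60% in these data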;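 further: 0% = DMSO-treated cells and 100% = gossypol-treated cells at 36 µM; higher means less SRC3-driven luciferase light from the GAL4 reporter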
NCOA2 inhibitor – inhibits human steroid receptor coactivator 2; Q15596; HEK293 GAL4-SRC2 luciferase reporter, luminescence; inhibition, % at 9 µM; 0.17% of 370,000 active;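 active means inhibition above the mean inhibition of all tested compounds plus 3 SD, set per campaign, cut at about 52% in these data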;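 further: 0% = DMSO treated cells and 100% = cells given Gossypol at 36 µM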
Target sequence (Q15596 whole entry, looked up, the tested form may be a part): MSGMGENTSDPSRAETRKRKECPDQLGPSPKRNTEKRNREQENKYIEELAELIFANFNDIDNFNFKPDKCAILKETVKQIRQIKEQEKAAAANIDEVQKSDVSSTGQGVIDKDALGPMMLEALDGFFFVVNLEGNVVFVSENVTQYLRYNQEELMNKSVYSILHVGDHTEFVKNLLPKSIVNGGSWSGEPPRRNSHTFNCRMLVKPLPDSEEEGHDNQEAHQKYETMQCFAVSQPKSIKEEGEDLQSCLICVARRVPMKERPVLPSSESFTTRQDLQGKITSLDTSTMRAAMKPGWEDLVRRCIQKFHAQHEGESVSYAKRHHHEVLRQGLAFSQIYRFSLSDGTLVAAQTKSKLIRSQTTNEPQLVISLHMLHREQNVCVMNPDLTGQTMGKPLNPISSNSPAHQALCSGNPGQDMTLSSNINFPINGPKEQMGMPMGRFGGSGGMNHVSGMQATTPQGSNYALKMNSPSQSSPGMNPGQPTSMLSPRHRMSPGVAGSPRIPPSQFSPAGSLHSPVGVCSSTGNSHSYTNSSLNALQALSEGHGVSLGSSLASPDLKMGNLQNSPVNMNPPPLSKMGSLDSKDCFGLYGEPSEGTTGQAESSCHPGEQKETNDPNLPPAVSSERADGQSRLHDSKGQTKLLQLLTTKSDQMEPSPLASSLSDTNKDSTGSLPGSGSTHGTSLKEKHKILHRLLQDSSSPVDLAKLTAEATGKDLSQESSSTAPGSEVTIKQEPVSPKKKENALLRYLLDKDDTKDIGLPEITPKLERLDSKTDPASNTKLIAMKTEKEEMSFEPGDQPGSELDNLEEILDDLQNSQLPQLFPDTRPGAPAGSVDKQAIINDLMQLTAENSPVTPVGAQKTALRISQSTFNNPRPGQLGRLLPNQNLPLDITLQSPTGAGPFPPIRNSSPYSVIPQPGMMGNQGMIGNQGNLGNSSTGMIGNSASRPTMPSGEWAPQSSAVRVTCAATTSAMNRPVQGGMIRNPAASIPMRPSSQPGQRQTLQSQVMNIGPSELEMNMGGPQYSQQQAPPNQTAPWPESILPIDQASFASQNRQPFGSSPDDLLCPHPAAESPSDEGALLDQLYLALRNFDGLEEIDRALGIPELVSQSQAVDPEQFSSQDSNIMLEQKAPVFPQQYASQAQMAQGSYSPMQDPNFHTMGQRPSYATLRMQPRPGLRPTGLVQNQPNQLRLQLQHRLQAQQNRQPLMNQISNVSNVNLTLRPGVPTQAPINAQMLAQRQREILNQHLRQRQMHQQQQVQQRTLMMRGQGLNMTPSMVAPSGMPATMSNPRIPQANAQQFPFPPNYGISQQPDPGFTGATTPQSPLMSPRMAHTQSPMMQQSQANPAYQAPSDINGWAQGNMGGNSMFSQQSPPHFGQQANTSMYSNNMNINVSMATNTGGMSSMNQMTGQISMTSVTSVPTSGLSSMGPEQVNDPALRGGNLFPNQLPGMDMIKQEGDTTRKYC
NCOA1 inh – human NCOA1 inhibition; 0.12% of 360,000 active; inhibition, % at 3.6 µM; Q15788; HEK293 GAL4-SRC1 luciferase reporter, luminescence;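 active means inhibition above the campaign mean plus 3 SD, with each screening campaign given its own cutoff, cut at about 60% in these data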;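 further: 0% = DMSO treated cells and 100% = gossypol at 36 µM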
NR5A2 inv ag – NR5A2 inverse agonism in reporter assay; HEK293T StAR-luciferase reporter, LRH-1 transfected, 24 h; inhibition, % at 3.6 µM; 0.13% of 360,000 active;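 active means inhibition above the mean inhibition of all tested compounds plus 3 SD, cut at about 73% in these data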;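 further: 0% = DMSO wells and 100% = reporter-only cells lacking LRH-1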
COUP-TFII inh – NR2F2 (human) inhibition, primary screen. HEK293T NGFI-A luciferase reporter, luminescence. inhibition, % at 8.6 µM. 0.7% of 370,000 active. AID 686940;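 active means inhibition above a per-plate cutoff, mean inhibition of test wells between control levels plus 3 SD, cut at about 38% in these data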;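 further: cells cotransfected with COUP-TFII expression vector driving the NGFI-A reporter; 0% = median of COUP-TF2 test wells and 100% = reporter-only cells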
Gli-Sufu block – Gli-Sufu pathway antagonism | Sufu-KO-LIGHT fibroblasts, Gli luciferase reporter luminescence | inhibition, % at 5 µM | 0.74% of 340,000 active | AID 588413;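 active means inhibition above about 55%, limit read from the data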;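 further: 0% = DMSO-treated cells and 100% = wells with medium but no cells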
Active calls of the source: *; i = inactive; . = not tested or not shown; ! = not confirmed by another sample.

SMILES	NCOA3 inh	NCOA2 inhibitor	NCOA1 inh	NR5A2 inv ag	COUP-TFII inh	Gli-Sufu block
CCN(CC)c1ccc(NC(=O)c2cc3c(C)nn(-c4ccccc4)c3s2)cc1	.	-12.1	.	.	16.6	.
CCc1csc(N2[C@H](CN(CCOC)S(=O)(=O)c3ccccc3[N+](=O)[O-])[C@H](c3ccccc3)[C@@H]2CO)n1	.	-26.8	.	.	-4.9	.
O=S1(=O)c2ccc(Br)cc2OC[C@H](Cc2ccccc2)N1Cc1cn(Cc2ccc(Cl)cc2)nn1	.	20.7	.	.	-0.2	.
COc1ccc(CN2CCc3ccccc3C2)c(OC)c1	4.5	14.4	-40.0	2.4	8.4	13.3
CCC(=O)NC(c1ccc(Cl)cc1Cl)c1ccc2cccnc2c1O (stereo not drawn)	56.2	16.0	26.6	65.3	-15.8	89.4*
CCN(CC)CCCNc1ncnc2scc(-c3ccc(F)cc3)c12	9.3	-21.0	15.9	1.0	-7.7	40.7
COC(=O)C1CCN(C2CN(Cc3cn(Cc4ccc(C(F)(F)F)cc4)nn3)S(=O)(=O)C2)CC1 (stereo not drawn)	.	8.3	.	.	12.3	.
C=CCN(CC#CC(=C)C)CC1CC1	.	13.8	.	.	-13.0	.
CC(C)(C)OC(=O)N1Cc2ccccc2C[C@H]1C(=O)NCC(=O)Nc1ccc2c(c1)OCCO2	60.2	54.3*	41.5	36.8	23.6	34.4
CC1=CC(C)(C)Nc2ccc(OC(=O)C(C)N3C(=O)c4ccccc4C3=O)cc21 (stereo not drawn)	6.1	63.1*	-8.3	11.6	17.6	9.3
Cc1ccccc1/C=N/Nc1ccnc2cc(Cl)ccc12	0.1	-27.5	-9.5	-25.8	12.2	2.3
CCCC1CCC2(CC1)CCC2OC(=S)Nc1cccc(C(F)(F)F)c1 (stereo not drawn)	.	.	.	.	-15.1	.
CC(C)[C@H](NC(=O)N1CC(=O)Nc2ccccc21)C(=O)Nc1nccs1	13.8	-4.9	-0.5	12.5	20.3	-15.2
O=C1NC(=O)/C(=C/c2cccc([N+](=O)[O-])c2)N1	-58.0	-38.7	-15.5	22.9	-10.1	44.1
CC(=O)Nc1ccc(NC(=O)c2nc(S(=O)(=O)Cc3cccc(C)c3)ncc2Cl)cc1	-48.6	82.8*	-39.7	-55.3	-4.3	36.0
CCCOc1nccc2c1n(C)c(=O)n2C	.	-23.6	.	.	-3.2	.
CCCCCCCCCn1c2c(c(=N)c3c1CCC3)CCCC2	81.3*	.	49.6	89.2*	.	88.5*
Cc1nc(S(=O)(=O)N(C)c2ccccc2)c(C#N)c(C)c1Cl	31.2	53.9*	17.9	14.1	14.5	-13.3
CN(C)c1ccc(-c2nn3c(-c4ccco4)nnc3s2)cc1	.	-32.2	.	.	-23.1	.
CN1CC=C(c2ccccc2)N(c2ccc(Cl)cc2)C1=O	.	-30.7	.	.	-22.3	.
C[n+]1c2cc(N)ccc2cc2ccc(N)cc21	-71.2	-228.6	-110.5	73.6*!	-35.3	20.2
Cc1ccc(S(=O)(=O)N(C)C)cc1NC(=S)N1CCN(Cc2ccc3c(c2)OCO3)CC1	0.6	19.5	0.4	11.3	19.2	55.1*
CCOc1ccc2cc(C(=O)c3ccccc3)c(=O)oc2c1	-31.1	-17.4	-70.1	-51.1	-31.4	-31.2
CC(=O)c1ccc(N2CCN(S(=O)(=O)c3ccc4c(c3)CC(C)N4C(=O)C3CC3)CC2)cc1 (stereo not drawn)	-8.5	15.2	2.0	6.8	5.7	66.5*
O=C(C1=NN[C@@H]2C(=O)N(c3cccc(C(F)(F)F)c3)C(=O)[C@H]12)c1ccc2ccccc2n1	4.0	59.3*	-3.8	1.7	24.5	-2.8
SMILES	NCOA3 inh	NCOA2 inhibitor	NCOA1 inh	NR5A2 inv ag	COUP-TFII inh	Gli-Sufu block
COC(=O)c1cc(C)nc2c1C(=O)C(=O)C=C2N1CCOCC1	71.1*	56.8*	61.6*	21.8	41.7*	10.4
CCOC(=O)c1[nH]cnc1N=Nc1c(O)ccc2ccccc12	4.8	-4.3	16.5	4.6	-8.3	57.3*
[C-]#[N+][C@]12C(=O)[C@H](C=C(Cl)[C@@]1(C)C=C)C(C)(C)[C@H]1C(=O)N(C)c3cccc2c31	.	18.3	.	.	12.5	.
COc1ccc(Cl)c(Cn2c(NCc3ccco3)nc3c2c(=O)n(C)c(=O)n3C)c1	-1.3	-22.8	1.2	-8.5	-2.9	70.2*
COc1ccc(C(=O)c2c(C(F)(F)F)oc3c2C(=O)c2ccccc2C3=O)cc1OC	32.2	13.4	9.3	2.4	43.1*	21.6
CN1/C(=C\C(=O)COC(=O)CNC(=O)c2ccccc2F)C(C)(C)c2ccccc21	10.8	30.1	11.0	-9.7	-7.6	1.5
CC(C)(C)C1=Nn2c(nnc2-c2ccc(C(C)(C)C)cc2)SC1	.	4.9	.	.	10.0	.
CCCCCN1CCCCC(NC(=O)c2ccc(F)cc2)C1=O (stereo not drawn)	.	-15.0	.	.	-9.4	.
CC(C)(C)OC(=O)N1CCN(c2ccc(CNC(=O)c3ccc(Cl)cc3)cc2)CC1	8.6	16.5	-5.5	28.6	39.3*	4.1
CC(=O)N(C)C1=C(N2CCOCC2)C(=O)c2ccccc2C1=O	87.2*	.	84.6*	99.6*	.	23.2
COc1ccc(-c2n(CC(=O)OC3CC(C)CCC3C(C)C)c3ccccc3[n+]2C)cc1 (stereo not drawn)	69.8*	18.4	23.5	58.5	-21.1	86.4*
COc1ccc2nc(NN=C(C)c3ccccn3)cc(C)c2c1	-17.9	-12.5	-5.8	7.5	-15.2	78.6*
NC(=S)NN=Cc1nccc2c(C(F)(F)C(F)(F)C(F)(F)F)cccc12	93.3*	47.4	91.6*	97.0*	28.5	.
COC(=O)[C@@H](C)NC(=O)C(Cc1ccc2c(c1)OCO2)NC(C)=O (stereo partly drawn)	.	-0.2	.	.	1.4	.
S=C(Nc1ccccc1)OC1CCC12CCC(c1ccccc1)CC2 (stereo not drawn)	.	4.8	.	.	-9.7	.
Cc1ccc(-n2c(SCC(=O)Nc3ccc(OCc4ccccc4)cc3)nnc2-c2ccccc2)cc1	.	16.1	.	.	-12.4	.
COc1ccc(-n2c(C)c(C(C)=O)c3cc(OC(C)=O)ccc32)cc1	59.0	32.3	62.1*	30.5	26.6	-13.7
O=C(CCc1ccccc1)NNC(=O)Cc1ccc(Cl)cc1	14.0	19.6	-7.7	1.8	7.8	-7.0
CC1CCC(NC(=O)c2cccc(S(=O)(=O)N3CCN(C)CC3)c2)CC1 (stereo not drawn)	-36.0	-28.8	-21.9	-21.8	6.0	-19.1
CCCC[C@H]1C2CC(OC(=O)Nc3ccccc3C)C(C2)[C@H]2CCCCN21 (stereo partly drawn)	.	3.1	.	.	-5.6	.
C=CC(=O)Nc1ccc(Nc2nc(NC3CCC(N(C)C)CC3)nc3c2ncn3C(C)C)cc1 (stereo not drawn)	83.9*	.	86.3*	97.0*	.	51.5
CCCCCc1ccc(OCCOCCn2c[n+](C)c3ccccc32)c(CCCCC)c1	54.2	.	-34.7	37.8	.	87.3*
COc1ccccc1C(=O)N(CCC1CCCN1C)c1nc2ccccc2s1 (stereo not drawn)	63.1*	39.6	54.4	52.4	57.7*	4.3
O=C1CSc2ccc(C(=O)N3CCCC(C(=O)N4CCCCC4)C3)cc2N1 (stereo not drawn)	.	-12.5	.	.	-3.0	.
O=S(=O)(c1ccc2ccccc2c1)N1CCN(C(=S)Nc2ccc(F)cc2)CC1	3.1	-2.6	13.1	9.8	9.7	13.8
